From PubChem BioAssay AID1159580 (chemical genetic matrix, 2015)
About 2,000 (36%) of roughly 5,500 compounds were called active. Not shown: some 18% with an inconclusive outcome. Some of the results follow. Values without a mark were called inactive. No stated cut-off is given here; in the data, active means normalized growth mostly below about 0.91 (no sharp cut-off); inconclusive means no clear call, values can overlap the other calls; inactive means mostly above about 0.92.

Assay: chemical genetic growth profiling, strain panel (AID 1159580);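 further: tested at 20 µM; growth read once vehicle control cultures reached saturation at 30 °C; 1 = growth at the plate median or of vehicle wells; lower values mean less growth of the strain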
Details: S. cerevisiae deletion strains, growth OD
[1] = locus YBR229C, strain ROT2, active compounds read low
[2] = locus YDL101C, strain DUN1, active compounds read low
[3] = locus YDR150W, strain NUM1, active compounds read low
[4] = locus YEL061C, strain CIN8, active compounds read low
[5] = locus YGR078C, strain PAC10, active compounds read low
[6] = locus YGR229C, strain SMI1, active compounds read low
[7] = locus YHR030C, strain SLT2, active compounds read low
[8] = locus YHR087W, strain rtc3, active compounds read low
[9] = locus YJR043C, strain POL32, active compounds read low
[10] = locus YJR075W, strain HOC1, active compounds read low
[11] = locus YKL190W, strain CNB1, active compounds read low
[12] = locus YLR039C, strain RIC1, active compounds read low
[13] = locus YLR058C, strain SHM2 (second series), active compounds read low
[14] = locus YLR085C, strain ARP6, active compounds read low
[15] = locus YLR262C, strain YPT6, active compounds read low
[16] = locus YML094W, strain GIM5, active compounds read low
[17] = locus YMR219W, strain ESC1, active compounds read low
[18] = locus YMR263W, strain SAP30, active compounds read low
[19] = locus YMR307W, strain GAS1, active compounds read low
[20] = locus YNL153C, strain GIM3, active compounds read low
[21] = locus YNL298W, strain CLA4 (second series), active compounds read low
[22] = locus YNL322C, strain KRE1, active compounds read low
[23] = locus YNR030W, strain Alg12, active compounds read low
[24] = locus YPL055C, strain LGE1, active compounds read low
[25] = locus YPL241C, strain CIN2, active compounds read low
[26] = locus YPR135W, strain CTF4, active compounds read low

Cc1ccc2cc(NC(=O)c3ccco3)ccc2n1
normalized growth (locus YAL013W, strain DEP1, active compounds read low): 0.987
normalized growth [1]: 0.998
normalized growth (locus YCL061C, strain MRC1, active compounds read low): 0.991
normalized growth [2]: 1.02
normalized growth [3]: 0.901
normalized growth [4]: 0.895 (active)
normalized growth [5]: 0.989
normalized growth [6]: 0.989
normalized growth [7]: 0.309 (active)
normalized growth [8]: 1.01
normalized growth [9]: 0.998
normalized growth [10]: 0.994
normalized growth [11]: 0.9 (active)
normalized growth [12]: 0.972
normalized growth [13]: 1.01
normalized growth [14]: 0.286 (active)
normalized growth [15]: 1.01
normalized growth [16]: 0.96
normalized growth [17]: 1
normalized growth [18]: 0.938
normalized growth [19]: 0.518 (active)
normalized growth (locus YNL128W, strain TEP1, active compounds read low): 0.962
normalized growth [20]: 1
normalized growth [21]: 0.807 (active)
normalized growth [22]: 1.01
normalized growth [23]: 0.841 (active)
normalized growth [24]: 0.92
normalized growth [25]: 0.804 (active)
normalized growth [26]: 0.385 (active)

CCCn1c(=O)c2[nH]c(-c3ccc(OCC(=O)Nc4ccc(C#N)cc4)cc3)nc2n(CCC)c1=O
normalized growth (locus YAL040C, strain CLN3, active compounds read low): 0.979
normalized growth (locus YCL061C, strain MRC1 (second series), active compounds read low): 0.998
normalized growth (locus YDR363W, strain ESC2, active compounds read low): 1.02
normalized growth (locus YER002W, strain NOP16, active compounds read low): 1
normalized growth [6]: 0.995
normalized growth [18]: 0.982
normalized growth [19]: 1.02
normalized growth [20]: 1.01
normalized growth (locus YNL175C, strain NOP13, active compounds read low): 0.994
normalized growth (locus YNL197C, strain WHI3, active compounds read low): 0.978
normalized growth (locus YNL224C, strain SQS1, active compounds read low): 0.992
normalized growth (locus YOR083W, strain WHI5 (second series), active compounds read low): 0.992
normalized growth [24]: 0.998
normalized growth [25]: 0.973

NNC(=O)c1ccccc1O
normalized growth [1]: 0.986
normalized growth [2]: 0.975
normalized growth (locus YDL134C, strain PPH21, active compounds read low): 0.988
normalized growth [3]: 0.892
normalized growth [4]: 0.965
normalized growth [5]: 1.01
normalized growth [6]: 0.989
normalized growth [7]: 1.03
normalized growth [8]: 0.99
normalized growth [9]: 0.96
normalized growth [10]: 1.02
normalized growth [11]: 0.983
normalized growth [12]: 0.958
normalized growth [13]: 1
normalized growth [14]: 0.962
normalized growth [15]: 0.975
normalized growth [16]: 0.963
normalized growth [17]: 0.996
normalized growth [18]: 1.01
normalized growth [20]: 1.01
normalized growth [21]: 0.976
normalized growth [22]: 1.01
normalized growth [23]: 1.01
normalized growth [24]: 0.916
normalized growth [25]: 1.11
normalized growth [26]: 0.956
